AmpC detergent = qHTS Inhibitors of AmpC Beta-Lactamase (assay with detergent). AID 485294, 2010. 0.041% of 370,000 active. Potency, µM (doses to about 114 µM), most hits filed as inhibitors. P00811. AmpC hydrolysis of nitrocefin, absorbance 480 nm, 0.01% Triton; active = well fitted curve in the direction sought with a large enough effect; inconclusive = small, poorly fitted or top-dose-only effect, or another doubt; inactive = no such curve, though single readings can be large; an effect the other way counts as inactive or inconclusive; note: nearly all actives have a fitted effect of over 25% in size
Target sequence (P00811 whole entry, looked up): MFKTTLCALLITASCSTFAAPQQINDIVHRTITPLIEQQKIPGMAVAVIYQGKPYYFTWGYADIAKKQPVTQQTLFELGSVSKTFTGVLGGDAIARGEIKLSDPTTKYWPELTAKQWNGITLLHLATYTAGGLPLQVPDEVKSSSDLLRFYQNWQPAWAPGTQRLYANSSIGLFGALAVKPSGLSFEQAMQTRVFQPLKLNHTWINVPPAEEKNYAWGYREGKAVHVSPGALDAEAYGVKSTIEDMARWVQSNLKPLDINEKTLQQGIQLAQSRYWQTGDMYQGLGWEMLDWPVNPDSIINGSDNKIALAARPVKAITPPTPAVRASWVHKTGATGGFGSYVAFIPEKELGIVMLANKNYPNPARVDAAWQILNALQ
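20 mM phosphate pH 7.0 + 0.01% (detergent screen) or 0.0001% Triton X-100; 5.3 nM AmpC reagent; cpd preinc 15 min RT; nitrocefin (800 uM stock) to start; A480 q20 s × 4 min; Activity was normalised to no-enzyme and no-compound control wells.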
SARS PLP yeast = qHTS of Yeast-based Assay for SARS-CoV PLP; S. cerevisiae expressing SARS-CoV PLpro, growth rescue; Potency, µM (titrated, usually from 32.9 µM), hits mostly activators; 0.19% of 330,000 active; AID 485353, 2010; note: nearly all actives have a fitted effect of over 55% in size
AmpC no deterg = qHTS Inhibitors of AmpC Beta-Lactamase (assay without detergent); P00811; AmpC nitrocefin hydrolysis, absorbance 480 nm, 0.0001% Triton; Potency, µM (series often up to 57.1 µM), most hits filed as inhibitors; 0.52% of 330,000 active; active = well fitted curve in the direction sought with a large enough effect; inconclusive = small, poorly fitted or top-dose-only effect, or another doubt; inactive = no such curve, though single readings can be large; an effect the other way counts as inactive or inconclusive; note: nearly all actives have a fitted effect of over 20% in size
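20 mM phosphate pH 7.0 + 0.01% (detergent screen) or 0.0001% Triton X-100; 5.3 nM AmpC reagent; cpd preinc 15 min RT; nitrocefin (800 uM stock) to start; A480 q20 s × 4 min; Activity was normalised to no-enzyme and no-compound control wells.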
NS1 function inh = qHTS Assay for Inhibitors of Influenza NS1 Protein Function. Potency, µM (top dose mostly 46.1 µM). 0.4% of 270,000 active. AID 2326, 2010; note: actives are rising curves; nearly all actives have a fitted effect of over 50% in size
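Recovery from NS1-induced slow growth read by OD600 in budding yeast switched to galactose assay medium (pH 6.0, -URA) at 1:100 dilution. Compound 23 nl per well; the matching strain lacking NS1 serves as control.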
FBPA Giardia inh = qHTS Assay for Inhibitors of Fructose-1,6-bisphosphate Aldolase from Giardia Lamblia. purified Giardia FBPA. AID 2451, 2010. 0.71% of 290,000 active. Potency, µM (doses to about 59.6 µM), usual class: inhibitors; active = well fitted curve in the direction sought with a large enough effect; inconclusive = small, poorly fitted or top-dose-only effect, or another doubt; inactive = no such curve, though single readings can be large; an effect the other way counts as inactive or inconclusive; note: nearly all actives have a fitted effect of over 55% in size
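Giardia FBPA (40 nM reagent) was preincubated 10 min at RT with compound (up to 57.5 uM final), then substrate plus GAPDH/TPI/NAD/arsenate coupling system with diaphorase/resazurin was added; resorufin fluorescence (525/598 nm) was read after 20 min.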
Flu NS1 inh = Assay for Inhibitors of Influenza NS1 Protein Function: Hit Validation | shares compounds with NS1 function inh | influenza NS1 function cell assay, 15-point titration | activity change, negative = inhibition, % at 32.9 µM | 1,400 tested, under 10 active | AID 492980, 2010
Hits are given with their value. An excerpt weighted towards active compounds, which were near 1.4% of everything screened. Unless noted, calls come from the whole dose curve.

Screening CCS(=O)(=O)Nc1cccc(C2=NN(S(=O)(=O)c3ccccc3)C(c3cccs3)C2)c1 (stereo not given) returned AmpC detergent inactive, SARS PLP yeast inactive, AmpC no deterg inactive, NS1 function inh 10µM, FBPA Giardia inh inactive and Flu NS1 inh inactive.
Cc1[nH]n(-c2ccccc2)c(=O)c1C(c1ccccc1[N+](=O)[O-])C(C#N)C#N (stereo not given) was read as AmpC detergent inactive, SARS PLP yeast inactive, AmpC no deterg inactive, NS1 function inh inactive and FBPA Giardia inh inactive.
Cn1c(SCC(=O)NNC(=S)Nc2ccccc2)nnc1-c1ccncc1 was read as AmpC detergent inactive, SARS PLP yeast inactive, AmpC no deterg inactive, NS1 function inh 3.2µM, FBPA Giardia inh inactive and Flu NS1 inh inactive.
Cc1nc2nc(CSc3nnc(C)s3)cc(=O)n2[nH]1 was read as AmpC detergent inactive, SARS PLP yeast inactive, AmpC no deterg inactive, NS1 function inh 7.9µM, FBPA Giardia inh inactive and Flu NS1 inh inactive.
Cc1cc(C)nc(OC(C(=O)O)C(OCC(C)C)(c2ccccc2)c2ccccc2)n1 (stereo not given) was read as AmpC detergent inactive, SARS PLP yeast inactive, AmpC no deterg inactive, NS1 function inh 6.31µM, FBPA Giardia inh inactive and Flu NS1 inh inactive.
O=C(O)c1cc(Cl)c2c(c1)[C@@H]1C=CC[C@@H]1[C@H](c1ccc(S(=O)(=O)N3CCOCC3)cc1)N2 was read as AmpC detergent inactive, SARS PLP yeast inactive, AmpC no deterg inactive, NS1 function inh 14µM, FBPA Giardia inh inactive and Flu NS1 inh inactive.
Screening COCC(=O)N1CCC2(CC1)CCN(C(=O)Nc1cccc(F)c1)CC2 returned FBPA Giardia inh inactive.
`C=CCNC(=O)/C(C#N)=C/c1cn(-c2ccccc2)nc1-c1ccc(OC)c([N+](=O)[O-])c1` gave AmpC detergent inactive, SARS PLP yeast inactive, AmpC no deterg inactive, NS1 function inh inconclusive, FBPA Giardia inh inactive and Flu NS1 inh inactive.
Cc1cc(OCC(=O)N[C@@H](CSCc2ccccc2)C(=O)O)c2c(C)c(C)c(=O)oc2c1 was read as AmpC detergent inactive, SARS PLP yeast inactive, AmpC no deterg inactive, NS1 function inh 12.6µM, FBPA Giardia inh inactive and Flu NS1 inh inconclusive.
`Cc1cc(O)ccc1Nc1nc(-c2sc(N)nc2C)cs1` gave AmpC detergent inactive, SARS PLP yeast inactive, AmpC no deterg inactive, NS1 function inh 11.2µM, FBPA Giardia inh inactive and Flu NS1 inh inactive.
Screening CC(C)Nc1nc(-c2ccccc2)nnc1-c1ccccc1 returned AmpC detergent inactive, SARS PLP yeast inactive, AmpC no deterg inactive, NS1 function inh inactive and FBPA Giardia inh inactive.
`Cc1cc(C)c2c(CC(=O)O)c(C)[nH]c2c1` gave AmpC detergent inactive, SARS PLP yeast inactive, AmpC no deterg inactive, NS1 function inh inactive and FBPA Giardia inh inactive.
CCCOc1ccc(/C=N\NC(=O)CCc2n[nH]c(=O)[nH]c2=O)cc1OC was read as AmpC detergent inactive, SARS PLP yeast inactive, AmpC no deterg inactive and FBPA Giardia inh inactive.
For CC1CCN(C(=O)c2nc[nH]c2C(=O)OCCNC(=O)OC(C)(C)C)CC1 the results were AmpC detergent inactive, SARS PLP yeast inactive and AmpC no deterg inactive.
`COc1cccc(NC(=O)CN(C)C(=O)Cn2[nH]c(=O)c3ccccc3c2=O)c1` gave AmpC detergent inactive, SARS PLP yeast inactive and AmpC no deterg inactive.
Cc1cccc(NC(=O)CCOc2ccccc2)c1C was read as AmpC detergent inactive, SARS PLP yeast inactive, AmpC no deterg inactive, NS1 function inh inactive and FBPA Giardia inh inactive.
`COc1ccc2nc3ccccc3nc2c1N` gave AmpC detergent inactive, SARS PLP yeast inactive, AmpC no deterg inactive, NS1 function inh inactive and FBPA Giardia inh inactive.

High-throughput results deposited in PubChem BioAssay by National Center for Advancing Translational Sciences (NCATS).
